Results: PMC12136788
Substitutions are numbered along the chain they refer to. Whole data set: some 5,800 sequences, median “enrichment r” near 0.68, cut for the highest 2% near 11. Only a selection was taken, and the highest values are over-represented in it overall.

T1: UNK ZnF1-6 (called full-length) (human, UniProt Q9C0B0 30-357)
T1 sequence: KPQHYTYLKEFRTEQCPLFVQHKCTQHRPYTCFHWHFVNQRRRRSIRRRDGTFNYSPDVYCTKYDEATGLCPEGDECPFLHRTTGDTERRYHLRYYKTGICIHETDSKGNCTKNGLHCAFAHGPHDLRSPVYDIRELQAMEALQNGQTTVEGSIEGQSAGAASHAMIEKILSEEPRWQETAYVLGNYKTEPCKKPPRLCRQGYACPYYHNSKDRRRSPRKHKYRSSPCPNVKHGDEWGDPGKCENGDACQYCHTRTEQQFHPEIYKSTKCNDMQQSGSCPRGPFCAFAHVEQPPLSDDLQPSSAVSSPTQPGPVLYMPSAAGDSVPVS

B1: ENSG00000186472:stop:overlap|stop_codon|ENSG00000186472|stop_codon|NA|stop_codon (ssRNA)
RNA: GGGAGUUCUACAGUCCGACGAUCUUUCUUGUAAAUGGAAAUUUUAUCAUGUGUAUAGAUUCUGUAGCAUGCUUUUCUUUAUUUAGUUUUACUUUAUUCCUUUAUUGUUCUGUUUCUUGAUUGUUUGCUUGAUUUGUUUGGUGUCAACAGAGGAUUGAGCAUCA
B2: chr7:107202531:107202632:-|3pUTR|ENSG00000164597|msi1|FALSE|unique (ssRNA)
RNA: GGGAGUUCUACAGUCCGACGAUCUAUUCUGAGAACUCAUAAAUAAAAUUCAGCCAAGAUUAAUCAAUCAAUCAAUCAAUCAGUAGACGUCAGAGAUAAGCAACUUUUUUUUCCAUUUAUUUGAAAUAAUAUACAAGAAUAUAGCAACAGAGGAUUGAGCAUCA
B3: chr7:137879121:137879144:-|3pUTR|ENSG00000182158|msi1_unk|total|mutant (ssRNA)
RNA: GGGAGUUCUACAGUCCGACGAUCUAAUCCCCAACCUACUUUCCGUUUUUUUGUUUUUUUUUUAUGGUUAAAAGUAACUUUUGCCGUUUAAAAAAAUCUUUCCUCUUUCAUAUAAAUAAGAAGUGGAAAUUGCCUUUUUAUUGUCAACAGAGGAUUGAGCAUCA
B4: chr7:137879121:137879144:-|3pUTR|ENSG00000182158|msi1_unk|FALSE|overlapping (ssRNA)
RNA: B3 RNA with C42U, C43A, C83U, C84A
B5: chr3:44647099:44647200:+|3pUTR|ENSG00000186448|msi1|FALSE|unique (ssRNA)
RNA: GGGAGUUCUACAGUCCGACGAUCAUUUGUAUGUAAACUACAUAAAGAACUUUCCAAAUUUAACAGUAAUAAGUAAAUACAAUUAGAAAAUAAGCAAAAGACAGACAUUUCACUGAAGUAUAGAUAGCAAAUAAGCAAAUGAAACAACAGAGGAUUGAGCAUCA
B6: chr17:44352837:44352938:+|3pUTR|ENSG00000030582|unk|total|mutant (ssRNA)
RNA: GGGAGUUCUACAGUCCGACGAUCCUGAAGACUCUGCAGCCCUCGGGACCCCACUCGGAGGGUGCCCUCUGCUCAGGCCUCCCCCGCACCUCCCCCUAACCAAAUUCUCCCUGGACCCCAUUCUGAGCUCCCCAUCACCAUGGGCAACAGAGGAUUGAGCAUCA

The binders below were run against T1, UNK ZnF1-6 (called full-length) (assay: nsRBNS (natural sequence RNA bind-n-seq); RBNS binding buffer (assumed for nsRBNS): 25 mM Tris pH 7.5, 150 mM KCl, 3 mM MgCl2, 0.01% Triton X-100, 500 ug/ml BSA, 20 U/ml SUPERase-In, 4 C; UNK is unkempt and MSI1 is Musashi-1; names of the RNAs are library labels; protein concentration not given here; high values mean tight binding).

Row | Binder | binding signal [enrichment R]
1 | B1 | 0.541
2 | B2 | 2.67
3 | B3 | 0.762
4 | B4 | 14.9
5 | B5 | 162
6 | B6 | 0.732
